Source: PMC7862700, “An all-to-all approach to the identification of sequence-specific readers for epigenetic DNA modifications on cytosine”

Tests used:
Test in all cases: DAPPL (digital affinity profiling via proximity ligation, sequencing); 10 mM Tris-HCl pH 7.5, 50 mM NaCl, 1 mM DTT, 4% glycerol, room temperature, 30 min; GST-TFs on glutathione beads, 16-mer random dsDNA library, 0.1% formaldehyde crosslink after washing; high values mean tight binding
FLI1 = biological target: T1, FLI1 (Homo sapiens, UniProt Q01543 1-452); details: protein: recombinant; tags: N-terminal GST; dsDNA, one strand shown
T1 sequence: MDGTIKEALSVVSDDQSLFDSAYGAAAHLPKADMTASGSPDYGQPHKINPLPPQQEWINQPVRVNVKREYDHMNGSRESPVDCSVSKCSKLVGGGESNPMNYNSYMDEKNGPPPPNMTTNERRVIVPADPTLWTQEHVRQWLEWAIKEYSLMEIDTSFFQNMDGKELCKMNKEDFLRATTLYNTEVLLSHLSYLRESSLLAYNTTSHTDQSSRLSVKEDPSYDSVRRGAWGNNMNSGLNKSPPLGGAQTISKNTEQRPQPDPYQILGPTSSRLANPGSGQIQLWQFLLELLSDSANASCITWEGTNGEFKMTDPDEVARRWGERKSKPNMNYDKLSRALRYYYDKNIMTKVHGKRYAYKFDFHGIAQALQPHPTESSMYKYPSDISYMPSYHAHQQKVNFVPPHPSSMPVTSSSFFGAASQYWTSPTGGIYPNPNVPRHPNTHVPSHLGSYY
Procedure, shortened: (§1)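 Yeast served to express human transcription factors as GST fusions, which were then captured on glutathione beads and labelled with DNA barcodes. Pooled with a tag-only sample, they were incubated with 200 nmole of a 16-mer random double-stranded DNA library for 30 min at room temperature in Tris/NaCl/DTT/glycerol buffer, washed, crosslinked with 0.1% formaldehyde, ligated by proximity, amplified by PCR and sequenced. Dividing each hexamer's read frequency for a factor by its frequency for the tag-only sample gives the binding signal.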

ELK1 = biological target: T2, ELK1 (Homo sapiens, UniProt P19419 1-428); details: protein: recombinant; tags: N-terminal GST; dsDNA, one strand shown
T2 sequence: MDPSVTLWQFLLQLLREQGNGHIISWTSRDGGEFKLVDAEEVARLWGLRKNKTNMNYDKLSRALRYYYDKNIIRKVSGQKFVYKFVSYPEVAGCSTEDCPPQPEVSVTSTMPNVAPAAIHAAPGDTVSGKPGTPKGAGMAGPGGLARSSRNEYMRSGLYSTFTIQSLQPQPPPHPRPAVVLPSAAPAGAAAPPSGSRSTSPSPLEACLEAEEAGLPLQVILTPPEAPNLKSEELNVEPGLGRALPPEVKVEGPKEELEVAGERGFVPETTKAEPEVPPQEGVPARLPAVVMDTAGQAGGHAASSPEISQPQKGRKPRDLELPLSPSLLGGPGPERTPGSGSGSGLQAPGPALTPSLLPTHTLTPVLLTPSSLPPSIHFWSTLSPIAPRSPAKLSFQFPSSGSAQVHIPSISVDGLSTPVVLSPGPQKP
Procedure, shortened: as §1

GABPA = biological target: T3, GABPA (Homo sapiens, UniProt Q06546 1-454); details: protein: recombinant; tags: N-terminal GST; dsDNA, one strand shown
T3 sequence: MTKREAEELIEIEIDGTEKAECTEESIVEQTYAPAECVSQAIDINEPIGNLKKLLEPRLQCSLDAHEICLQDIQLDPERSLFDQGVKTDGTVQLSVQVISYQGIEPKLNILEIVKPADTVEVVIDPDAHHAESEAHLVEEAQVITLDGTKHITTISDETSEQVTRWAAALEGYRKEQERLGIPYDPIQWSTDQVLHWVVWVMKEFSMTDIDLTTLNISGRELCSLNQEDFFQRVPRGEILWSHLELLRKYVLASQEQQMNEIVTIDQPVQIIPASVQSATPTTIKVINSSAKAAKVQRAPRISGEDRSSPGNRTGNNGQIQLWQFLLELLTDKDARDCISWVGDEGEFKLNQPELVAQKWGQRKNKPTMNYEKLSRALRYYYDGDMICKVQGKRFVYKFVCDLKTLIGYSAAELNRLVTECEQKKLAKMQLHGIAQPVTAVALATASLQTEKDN
Procedure, shortened: as §1

ERG = biological target: T4, ERG (Homo sapiens, UniProt P11308 1-479); details: protein: recombinant; tags: N-terminal GST; dsDNA, one strand shown
T4 sequence: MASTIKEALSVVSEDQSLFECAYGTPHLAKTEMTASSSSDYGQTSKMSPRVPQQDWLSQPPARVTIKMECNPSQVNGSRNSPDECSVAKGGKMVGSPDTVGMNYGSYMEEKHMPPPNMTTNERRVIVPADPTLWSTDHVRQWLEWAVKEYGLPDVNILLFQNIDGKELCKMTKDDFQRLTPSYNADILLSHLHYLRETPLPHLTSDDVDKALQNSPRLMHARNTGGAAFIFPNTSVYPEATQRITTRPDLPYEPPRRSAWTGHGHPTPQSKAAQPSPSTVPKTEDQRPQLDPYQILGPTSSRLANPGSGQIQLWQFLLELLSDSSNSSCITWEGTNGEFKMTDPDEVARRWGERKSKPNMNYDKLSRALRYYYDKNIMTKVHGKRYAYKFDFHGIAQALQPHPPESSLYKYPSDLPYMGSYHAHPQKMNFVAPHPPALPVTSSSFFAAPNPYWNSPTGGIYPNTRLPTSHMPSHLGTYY
Procedure, shortened: as §1

ELF1 = ELF1 (Homo sapiens, UniProt P32519 1-619); details: protein: recombinant; tags: N-terminal GST; dsDNA, one strand shown
ELF1, sequence (P32519 whole entry): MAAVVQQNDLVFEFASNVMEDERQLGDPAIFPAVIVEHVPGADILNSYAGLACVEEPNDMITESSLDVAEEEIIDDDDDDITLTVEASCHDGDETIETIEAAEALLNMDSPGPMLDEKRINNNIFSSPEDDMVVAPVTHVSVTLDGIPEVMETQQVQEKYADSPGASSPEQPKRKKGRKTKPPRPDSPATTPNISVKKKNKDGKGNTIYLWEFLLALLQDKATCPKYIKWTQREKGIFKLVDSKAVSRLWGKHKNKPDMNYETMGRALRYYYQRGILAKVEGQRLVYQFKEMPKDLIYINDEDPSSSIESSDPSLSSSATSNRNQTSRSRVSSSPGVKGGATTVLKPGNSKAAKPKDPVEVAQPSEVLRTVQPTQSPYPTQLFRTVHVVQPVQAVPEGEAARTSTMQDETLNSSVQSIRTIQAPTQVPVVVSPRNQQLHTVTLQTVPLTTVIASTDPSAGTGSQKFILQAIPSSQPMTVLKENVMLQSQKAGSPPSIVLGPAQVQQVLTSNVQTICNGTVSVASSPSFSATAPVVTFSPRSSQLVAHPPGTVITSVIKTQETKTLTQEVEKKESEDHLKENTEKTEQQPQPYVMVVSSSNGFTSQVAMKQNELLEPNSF
Procedure, shortened: as §1

EHF = biological target: T5, EHF (Homo sapiens, UniProt Q9NZC4 1-300); details: protein: recombinant; tags: N-terminal GST; dsDNA, one strand shown
T5 sequence: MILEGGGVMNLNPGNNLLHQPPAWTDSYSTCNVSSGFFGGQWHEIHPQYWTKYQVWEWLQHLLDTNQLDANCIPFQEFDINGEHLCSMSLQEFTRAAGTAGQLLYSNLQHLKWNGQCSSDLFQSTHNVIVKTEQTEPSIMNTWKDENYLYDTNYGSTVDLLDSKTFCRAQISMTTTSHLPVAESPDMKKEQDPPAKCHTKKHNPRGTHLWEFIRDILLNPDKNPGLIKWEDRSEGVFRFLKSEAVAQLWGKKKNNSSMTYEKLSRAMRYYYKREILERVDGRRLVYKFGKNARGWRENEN
Procedure, shortened: as §1

SPI1 = SPI1 (Homo sapiens, UniProt P17947 1-270); details: protein: recombinant; tags: N-terminal GST; dsDNA, one strand shown
Procedure, shortened: as §1

SPIB = SPIB (Homo sapiens, UniProt Q01892 1-262); details: protein: recombinant; tags: N-terminal GST; dsDNA, one strand shown
SPIB, sequence (Q01892 whole entry): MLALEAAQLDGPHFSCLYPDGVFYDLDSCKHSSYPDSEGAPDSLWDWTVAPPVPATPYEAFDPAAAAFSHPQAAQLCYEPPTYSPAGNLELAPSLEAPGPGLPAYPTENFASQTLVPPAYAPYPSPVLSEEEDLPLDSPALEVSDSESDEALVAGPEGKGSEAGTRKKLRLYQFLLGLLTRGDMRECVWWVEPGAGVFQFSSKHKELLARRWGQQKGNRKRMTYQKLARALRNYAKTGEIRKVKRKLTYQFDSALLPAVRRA
Procedure, shortened: as §1

ELK3 = biological target: T6, ELK3 (Homo sapiens, UniProt P41970 1-407); details: protein: recombinant; tags: N-terminal GST; dsDNA, one strand shown
T6 sequence: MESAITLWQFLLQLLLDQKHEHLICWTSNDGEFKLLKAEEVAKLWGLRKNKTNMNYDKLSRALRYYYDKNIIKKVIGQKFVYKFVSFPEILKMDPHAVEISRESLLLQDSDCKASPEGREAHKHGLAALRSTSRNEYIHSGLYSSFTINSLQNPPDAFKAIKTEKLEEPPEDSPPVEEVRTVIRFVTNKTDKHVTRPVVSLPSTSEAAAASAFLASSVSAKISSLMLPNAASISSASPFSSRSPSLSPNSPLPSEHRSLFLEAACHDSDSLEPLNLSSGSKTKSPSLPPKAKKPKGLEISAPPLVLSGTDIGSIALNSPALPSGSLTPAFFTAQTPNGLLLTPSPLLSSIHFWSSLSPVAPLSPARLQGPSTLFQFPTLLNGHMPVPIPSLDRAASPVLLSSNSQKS
Procedure, shortened: as §1

FEV = biological target: T7, FEV (Homo sapiens, UniProt Q99581 1-238); details: protein: recombinant; tags: N-terminal GST; dsDNA, one strand shown
T7 sequence: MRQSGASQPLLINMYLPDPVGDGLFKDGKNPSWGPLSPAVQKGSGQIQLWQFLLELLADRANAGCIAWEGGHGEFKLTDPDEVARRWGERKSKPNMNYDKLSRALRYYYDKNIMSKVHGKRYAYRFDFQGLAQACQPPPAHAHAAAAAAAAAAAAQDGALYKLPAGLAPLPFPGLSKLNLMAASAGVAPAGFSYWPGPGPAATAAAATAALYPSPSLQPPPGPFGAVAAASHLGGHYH
Procedure, shortened: as §1

ETV5 = ETV5 (Homo sapiens, UniProt P41161 1-510); details: protein: recombinant; tags: N-terminal GST; dsDNA, one strand shown
ETV5, sequence (P41161 whole entry): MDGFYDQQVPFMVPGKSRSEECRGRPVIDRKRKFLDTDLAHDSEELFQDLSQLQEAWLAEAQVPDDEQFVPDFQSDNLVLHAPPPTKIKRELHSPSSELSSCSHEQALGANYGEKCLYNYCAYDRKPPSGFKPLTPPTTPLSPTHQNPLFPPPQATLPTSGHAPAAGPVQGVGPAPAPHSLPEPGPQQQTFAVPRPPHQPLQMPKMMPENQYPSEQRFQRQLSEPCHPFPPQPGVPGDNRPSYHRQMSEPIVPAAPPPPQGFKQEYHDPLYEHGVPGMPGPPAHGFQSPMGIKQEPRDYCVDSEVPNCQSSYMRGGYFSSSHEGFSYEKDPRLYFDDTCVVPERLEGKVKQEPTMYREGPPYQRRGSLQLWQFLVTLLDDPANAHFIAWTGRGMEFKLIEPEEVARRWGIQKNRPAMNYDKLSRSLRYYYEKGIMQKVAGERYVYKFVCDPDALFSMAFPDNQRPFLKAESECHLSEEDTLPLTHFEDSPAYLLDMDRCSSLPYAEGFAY
Procedure, shortened: as §1

HSF1 = HSF1 (Homo sapiens, UniProt Q00613 1-529); details: protein: recombinant; tags: N-terminal GST; chain copies: 3; dsDNA, one strand shown
HSF1, sequence (Q00613 whole entry): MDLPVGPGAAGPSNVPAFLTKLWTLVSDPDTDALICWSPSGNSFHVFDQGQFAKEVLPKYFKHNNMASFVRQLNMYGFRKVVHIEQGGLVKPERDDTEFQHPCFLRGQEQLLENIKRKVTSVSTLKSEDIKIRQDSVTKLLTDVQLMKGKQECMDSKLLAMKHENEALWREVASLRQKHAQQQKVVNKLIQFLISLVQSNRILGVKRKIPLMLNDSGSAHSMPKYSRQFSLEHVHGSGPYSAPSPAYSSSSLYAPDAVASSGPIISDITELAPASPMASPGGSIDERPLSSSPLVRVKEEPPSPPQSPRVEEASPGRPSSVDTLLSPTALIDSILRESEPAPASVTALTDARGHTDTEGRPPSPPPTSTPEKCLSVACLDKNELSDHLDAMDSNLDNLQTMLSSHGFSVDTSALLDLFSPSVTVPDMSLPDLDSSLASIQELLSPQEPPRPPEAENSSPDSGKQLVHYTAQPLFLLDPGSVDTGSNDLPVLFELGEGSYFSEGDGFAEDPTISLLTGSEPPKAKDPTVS
Procedure, shortened: as §1

SPIC = biological target: T8, SPIC (Homo sapiens, UniProt Q8N5J4 1-248); details: protein: recombinant; tags: N-terminal GST; dsDNA, one strand shown
T8 sequence: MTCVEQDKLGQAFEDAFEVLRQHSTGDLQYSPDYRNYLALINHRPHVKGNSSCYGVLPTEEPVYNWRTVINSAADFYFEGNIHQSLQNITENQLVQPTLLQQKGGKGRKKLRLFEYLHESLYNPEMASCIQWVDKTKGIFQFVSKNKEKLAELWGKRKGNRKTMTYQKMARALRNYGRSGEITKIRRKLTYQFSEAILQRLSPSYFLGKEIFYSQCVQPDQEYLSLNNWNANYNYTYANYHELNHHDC
Procedure, shortened: as §1

ELF4 = ELF4 (Homo sapiens, UniProt Q99607 1-663); details: protein: recombinant; tags: N-terminal GST; dsDNA, one strand shown
ELF4, sequence (Q99607 whole entry): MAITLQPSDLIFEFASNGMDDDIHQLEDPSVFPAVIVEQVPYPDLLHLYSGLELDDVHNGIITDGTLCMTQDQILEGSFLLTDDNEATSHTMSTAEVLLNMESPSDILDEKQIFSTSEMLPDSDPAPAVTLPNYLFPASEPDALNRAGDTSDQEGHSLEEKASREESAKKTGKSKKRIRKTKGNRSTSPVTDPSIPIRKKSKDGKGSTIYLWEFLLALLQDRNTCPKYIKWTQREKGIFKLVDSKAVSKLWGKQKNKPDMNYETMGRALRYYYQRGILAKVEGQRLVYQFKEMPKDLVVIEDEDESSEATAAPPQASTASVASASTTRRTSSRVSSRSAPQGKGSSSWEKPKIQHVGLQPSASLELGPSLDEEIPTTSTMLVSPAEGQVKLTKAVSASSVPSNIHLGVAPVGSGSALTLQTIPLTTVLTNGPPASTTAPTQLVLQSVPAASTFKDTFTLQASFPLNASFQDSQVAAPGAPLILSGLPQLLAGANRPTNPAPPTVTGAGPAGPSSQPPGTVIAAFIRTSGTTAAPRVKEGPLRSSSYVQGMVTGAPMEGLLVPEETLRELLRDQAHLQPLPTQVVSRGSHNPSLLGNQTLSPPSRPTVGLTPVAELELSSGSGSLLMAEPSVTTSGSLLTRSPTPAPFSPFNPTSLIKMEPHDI
Procedure, shortened: as §1

ELK4 = biological target: T9, ELK4 (Homo sapiens, UniProt P28324-2 1-405); details: protein: recombinant; tags: N-terminal GST; dsDNA, one strand shown
T9 sequence: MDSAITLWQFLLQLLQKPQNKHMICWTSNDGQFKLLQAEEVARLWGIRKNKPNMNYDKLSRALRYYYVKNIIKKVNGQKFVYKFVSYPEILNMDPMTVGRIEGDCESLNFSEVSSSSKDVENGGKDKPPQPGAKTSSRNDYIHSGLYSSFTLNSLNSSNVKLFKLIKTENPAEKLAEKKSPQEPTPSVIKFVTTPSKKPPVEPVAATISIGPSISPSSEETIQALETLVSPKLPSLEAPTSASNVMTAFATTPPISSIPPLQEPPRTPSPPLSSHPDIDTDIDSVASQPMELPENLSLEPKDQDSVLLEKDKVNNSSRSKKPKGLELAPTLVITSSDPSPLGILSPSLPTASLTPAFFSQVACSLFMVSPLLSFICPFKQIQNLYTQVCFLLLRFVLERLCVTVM
Procedure, shortened: as §1

ETV2 = biological target: T10, ETV2 (Homo sapiens, UniProt O00321 1-342); details: protein: recombinant; tags: N-terminal GST; dsDNA, one strand shown
T10 sequence: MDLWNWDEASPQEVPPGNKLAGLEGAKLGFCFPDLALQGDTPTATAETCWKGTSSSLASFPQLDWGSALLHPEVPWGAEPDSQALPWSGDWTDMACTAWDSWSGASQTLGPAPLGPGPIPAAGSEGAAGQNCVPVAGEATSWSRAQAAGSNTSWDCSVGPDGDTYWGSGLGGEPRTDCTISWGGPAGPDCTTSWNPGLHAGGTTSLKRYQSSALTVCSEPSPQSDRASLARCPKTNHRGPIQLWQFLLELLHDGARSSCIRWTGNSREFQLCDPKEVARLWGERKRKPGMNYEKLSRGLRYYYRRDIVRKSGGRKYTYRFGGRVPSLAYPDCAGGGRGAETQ
Procedure, shortened: as §1

ELF3 = biological target: T11, ELF3 (Homo sapiens, UniProt P78545 1-371); details: protein: recombinant; tags: N-terminal GST; dsDNA, one strand shown
T11 sequence: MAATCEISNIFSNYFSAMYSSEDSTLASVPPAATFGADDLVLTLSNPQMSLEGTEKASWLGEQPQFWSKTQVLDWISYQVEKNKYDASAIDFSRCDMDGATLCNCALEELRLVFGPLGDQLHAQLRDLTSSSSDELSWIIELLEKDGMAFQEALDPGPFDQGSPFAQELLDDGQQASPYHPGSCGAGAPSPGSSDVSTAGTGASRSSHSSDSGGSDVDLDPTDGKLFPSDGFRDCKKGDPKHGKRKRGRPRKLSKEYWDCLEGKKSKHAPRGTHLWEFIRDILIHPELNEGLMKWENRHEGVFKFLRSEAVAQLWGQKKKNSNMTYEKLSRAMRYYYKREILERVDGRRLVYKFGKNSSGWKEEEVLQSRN
Procedure, shortened: as §1

CRX = CRX (Homo sapiens, UniProt O43186 1-299); details: protein: recombinant; tags: N-terminal GST; dsDNA, one strand shown
CRX, sequence (O43186 whole entry): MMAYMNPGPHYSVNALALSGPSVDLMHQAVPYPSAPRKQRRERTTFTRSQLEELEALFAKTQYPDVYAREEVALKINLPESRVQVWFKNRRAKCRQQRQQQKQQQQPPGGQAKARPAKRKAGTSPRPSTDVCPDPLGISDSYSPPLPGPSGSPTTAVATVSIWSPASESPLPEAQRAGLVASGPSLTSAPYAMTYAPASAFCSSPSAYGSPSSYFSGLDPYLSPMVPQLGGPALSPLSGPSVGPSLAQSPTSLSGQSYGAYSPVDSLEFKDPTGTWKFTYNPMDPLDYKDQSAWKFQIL
Procedure, shortened: as §1

ETV1 = ETV1 (Homo sapiens, UniProt P50549 1-477); details: protein: recombinant; tags: N-terminal GST; dsDNA, one strand shown
ETV1, sequence (P50549 whole entry): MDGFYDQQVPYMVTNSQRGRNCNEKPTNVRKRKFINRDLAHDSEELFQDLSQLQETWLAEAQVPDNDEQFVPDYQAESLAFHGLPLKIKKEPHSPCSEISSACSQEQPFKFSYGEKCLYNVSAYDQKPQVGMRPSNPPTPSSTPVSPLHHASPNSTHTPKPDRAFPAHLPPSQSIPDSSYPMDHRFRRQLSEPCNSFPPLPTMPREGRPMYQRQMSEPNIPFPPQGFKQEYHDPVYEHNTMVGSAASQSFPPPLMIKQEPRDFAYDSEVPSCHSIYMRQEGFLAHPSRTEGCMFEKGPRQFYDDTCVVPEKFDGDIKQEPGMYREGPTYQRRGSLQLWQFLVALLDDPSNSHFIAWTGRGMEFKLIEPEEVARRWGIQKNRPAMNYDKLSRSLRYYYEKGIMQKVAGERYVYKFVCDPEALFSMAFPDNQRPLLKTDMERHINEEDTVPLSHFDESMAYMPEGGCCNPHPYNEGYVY
Procedure, shortened: as §1

## TAAAAT
FLI1
  binding signal: 1.17 fold enrichment (6-mer frequency, TF over GST control)
ELK1
  binding signal: 1.2 fold enrichment (6-mer frequency, TF over GST control)
GABPA
  binding signal: 1.25 fold enrichment (6-mer frequency, TF over GST control)
ERG
  binding signal: 1.19 fold enrichment (6-mer frequency, TF over GST control)
ELF1
  binding signal: 1.24 fold enrichment (6-mer frequency, TF over GST control)
EHF
  binding signal: 1.1 fold enrichment (6-mer frequency, TF over GST control)
SPI1
  binding signal: 1.25 fold enrichment (6-mer frequency, TF over GST control)
SPIB
  binding signal: 1.2 fold enrichment (6-mer frequency, TF over GST control)
ELK3
  binding signal: 1.1 fold enrichment (6-mer frequency, TF over GST control)
FEV
  binding signal: 1.14 fold enrichment (6-mer frequency, TF over GST control)
ETV5
  binding signal: 1.22 fold enrichment (6-mer frequency, TF over GST control)
HSF1
  binding signal: 1.48 fold enrichment (6-mer frequency, TF over GST control)
SPIC
  binding signal: 1.19 fold enrichment (6-mer frequency, TF over GST control)
ELF4
  binding signal: 1.2 fold enrichment (6-mer frequency, TF over GST control)
ELK4
  binding signal: 1.2 fold enrichment (6-mer frequency, TF over GST control)
ETV2
  binding signal: 1.34 fold enrichment (6-mer frequency, TF over GST control)
ELF3
  binding signal: 1.27 fold enrichment (6-mer frequency, TF over GST control)
CRX
  binding signal: 1.76 fold enrichment (6-mer frequency, TF over GST control)
ETV1
  binding signal: 1.22 fold enrichment (6-mer frequency, TF over GST control)
